Only some compounds are listed: those with a hit (about 7.3% of all), similar ones and a draw of the others.
Vaccinia Venus = qHTS for Stage-Specific Inhibitors of Vaccinia Orthopoxvirus: Venus Reporter Primary qHTS; Vaccinia virus Venus reporter expression, fluorescence; Potency, µM (doses to about 36.5 µM), for the others: top-dose activity change, negative = inhibition, actives largely listed as inhibitors; 330,000 tested, 0.46% active; calls by dose curve; tested in A549 cells; also: potency is read from the fitted curve at half-maximal effect; nearly all actives have a fitted effect of over 30% in size
HCMV antiviral = qHTS Assay for inhibitors of the human cytomegalovirus (HCMV). AID 1259415, 2018. 410,000 tested, 4.5% active. HFF cells, HCMV-luciferase reporter, 72 h; hits give low values. activity change, negative = inhibition, % at 57.5 µM; in the data active = activity change below about -60%; inconclusive = no clear call, values can overlap the other calls; inactive = above about -39%
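Luciferase read-out from HCMV-luciferase-infected HFFs (MOI 1 PFU/cell) 72 h post infection at 37C; compounds added after 16 h cell attachment; activity normalized between buffer-only basal and Salinomycin (10uM) inhibitor controls.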
HCV inh = qHTS Assay for Inhibitors of Hepatitis C Virus (HCV). Huh7.5.1 HCVcc-Cre infection, luciferase reporter, 44 h. Potency, µM (highest dose often 41.8 µM), for the others: top-dose activity change, negative = inhibition, most hits filed as inhibitors. 340,000 tested, 3.4% active. AID 651820, 2012; active = well fitted inhibition curve with a large enough effect; inconclusive = small, poorly fitted or top-dose-only effect, or another doubt; inactive = no such curve, though single readings can be large or run the other way; also: potency is read from the fitted curve at half-maximal effect
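After 44 h co-culture of compound, cells and HCVcc-Cre (~0.5 moi), substrate is added for 15 min at room temperature and luciferase measured over 15 sec. Cells were seeded at 1,000/well and pre-cultured 4 h.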
Vaccinia mCherry = qHTS for Stage-Specific Inhibitors of Vaccinia Orthopoxvirus: mCherry Reporter Primary qHTS; Vaccinia virus mCherry reporter infection, fluorescence; Potency, µM (titrated, usually from 36.5 µM), without a hit: at the highest dose activity change, negative = inhibition, actives largely listed as inhibitors; 310,000 tested, 0.63% active; AID 720579, 2013; calls by dose curve; tested in A549 cells; also: potency is read from the fitted curve at half-maximal effect; nearly all actives have a fitted effect of over 35% in size
FMDV antiviral = High Throughput Screening for Foot and Mouth Disease Virus Antivirals; FMDV antiviral cell-based qHTS; Potency, µM (top dose mostly 57.9 µM), for inactives: top-dose activity change, negative = inhibition, hits mostly inhibitors; 410,000 tested, 1.2% active; calls by dose curve; tested in HEK293T cells; also: read-out not given here; potency is read from the fitted curve at half-maximal effect; nearly all actives have a fitted effect of over 45% in size
* marks the source's active call; other numbers are inactive results; [ ] = dose if it differs, or a comment. % is scaled to controls: 0 for no effect and ±100 for the full control effect.

How did Cc1ccn2c(NCc3ccccc3)c(-c3cccc(SC4CCCCC4)c3)nc2c1 do in these assays?
Vaccinia Venus: -14%; HCMV antiviral: 10; HCV inh: inconclusive; Vaccinia mCherry: -5%; FMDV antiviral: inconclusive

What do the screens show for `O=[N+]([O-])c1cccc(/C=C/c2ccccc2)c1`?
Vaccinia Venus: -13%; Vaccinia mCherry: -15%

Results for COc1cc(-c2cc(C)c3c(OC)ccc(OC)c3n2)cc2c1OCCN(C(=O)CCn1ccc(C)n1)C2 ?
Vaccinia Venus: -2%; Vaccinia mCherry: -12%; FMDV antiviral: -13%

What do the screens show for `CCCCN(C(=O)c1cccc2c(=O)c(C)c(-c3ccccc3)oc12)c1ccccc1`?
HCMV antiviral: -63*; HCV inh: inconclusive; FMDV antiviral: inconclusive

What do the screens show for `CCOC(=O)Cc1csc(NC(=O)Cn2cnc3c2c(=O)n(C)c(=O)n3C)n1`?
Vaccinia Venus: 1%; HCMV antiviral: 15; HCV inh: 1%; Vaccinia mCherry: -3%; FMDV antiviral: inconclusive

What do the screens show for `Cc1cc(CNC(=O)COC(=O)Cn2[nH]c(=O)c3ccccc3c2=O)cc(C)c1O`?
Vaccinia Venus: -20%; HCMV antiviral: -98*; HCV inh: -6%; Vaccinia mCherry: inactive; FMDV antiviral: -9%

What do the screens show for `O=C(Cn1[nH]c(=O)c2ccccc2c1=O)NCCN1C(=O)S/C(=C\c2ccccc2)C1=O`?
HCMV antiviral: 0; HCV inh: 11µM*; FMDV antiviral: -18%

How did CC(C)NS(=O)(=O)c1ccc(OCC(=O)N2CCN(c3ccccc3)CC2)cc1 do in these assays?
Vaccinia Venus: -12%; HCMV antiviral: -5; HCV inh: -2%; Vaccinia mCherry: inactive; FMDV antiviral: -1%

Results for CCCS(=O)(=O)c1nc(S(=O)(=O)c2ccc(C)cc2)c(NCc2ccccc2Cl)s1 ?
Vaccinia Venus: -14%; HCMV antiviral: 30; Vaccinia mCherry: inactive; FMDV antiviral: 30%

What do the screens show for `O=C(NCCc1csc(-c2ccc(F)cc2)n1)c1c(F)cccc1Cl`?
Vaccinia Venus: -12%; HCMV antiviral: -38; Vaccinia mCherry: inactive; FMDV antiviral: -4%

Results for CN(C)C(=O)CCc1ccc2c3c([nH]c2c1)[C@]1(CCC2CCCC2)[C@@H](C(=O)N2CCOCC2)C[C@H](CC(=O)NCc2cccc(C(F)(F)F)c2)C(=O)N1CC3 ?
Vaccinia Venus: inconclusive; HCMV antiviral: inconclusive; HCV inh: 25µM*; Vaccinia mCherry: -24%; FMDV antiviral: -24%

Results for CCOC(=O)C(Cc1ccccc1)C(=O)c1ccco1 (stereo unspecified) ?
Vaccinia Venus: -5%; HCMV antiviral: 0; HCV inh: 5%; Vaccinia mCherry: inactive; FMDV antiviral: 4%

How did O=C(Nc1nc(-c2ccc(Cl)cc2)cs1)c1cccnc1 do in these assays?
Vaccinia Venus: -20%; HCMV antiviral: 12; HCV inh: 0%; Vaccinia mCherry: -5%; FMDV antiviral: -11%

Results for O=C(NCc1ccc(F)cc1)C(=O)NCC(c1ccco1)S(=O)(=O)c1cccs1 (stereo unspecified) ?
Vaccinia Venus: -4%; HCMV antiviral: 13; Vaccinia mCherry: -18%; FMDV antiviral: -20%

Results for Cc1ccc(OCC(=O)Nc2cccc(C(=O)OCc3cc(=O)n4nc(C)sc4n3)c2)cc1 ?
Vaccinia Venus: -5%[7.34 µM]; HCMV antiviral: 4; Vaccinia mCherry: -7%[7.34 µM]; FMDV antiviral: 13µM*

Results for O=C1NC[C@H](Cc2ccccc2)N(C[C@H]2CCCN2C[C@H](Cc2ccccc2)N2C[C@H](Cc3ccc(O)cc3)N(CCc3ccccc3)C(=O)C2=O)C1=O ?
Vaccinia Venus: -9%; HCMV antiviral: -73*; HCV inh: 4%; Vaccinia mCherry: -6%; FMDV antiviral: -19%

Results for Cc1ccccc1C(=O)N1[C@@H](C(C)C)COc2cc(Br)ccc2S1(=O)=O ?
Vaccinia Venus: -10%; HCMV antiviral: -10; HCV inh: -10%; Vaccinia mCherry: -15%; FMDV antiviral: 40µM*

What do the screens show for `C[C@@H]1CC=C[C@H]2[C@H]1C(=O)N(Cc1ccccc1)[C@H]2c1ccc2ccccc2c1Br`?
Vaccinia Venus: inconclusive; HCMV antiviral: inconclusive; HCV inh: inconclusive; Vaccinia mCherry: -27%; FMDV antiviral: 18µM*

What do the screens show for `O=c1c2ccccc2[nH]c(=S)n1CCCN1CCN(c2ccccc2F)CC1`?
HCMV antiviral: -63*; HCV inh: inconclusive; FMDV antiviral: -13%

Results for Cc1ccccc1CCNC(=O)c1ccc2c(c1)nc1n2CCCCC1 ?
Vaccinia Venus: -14%; HCMV antiviral: -78*; Vaccinia mCherry: -18%; FMDV antiviral: inconclusive

Results for Cc1cccc(-c2nnc(C3CCN(S(=O)(=O)c4cccc(Cl)c4)CC3)o2)c1 ?
Vaccinia Venus: -14%; HCMV antiviral: -94*; Vaccinia mCherry: -12%; FMDV antiviral: 2%

Results for CCN(CC)S(=O)(=O)c1ccc(Cl)c(NC(=O)c2ccc(C#N)cc2)c1 ?
Vaccinia Venus: -15%; HCMV antiviral: inconclusive; HCV inh: inconclusive; Vaccinia mCherry: -19%; FMDV antiviral: inconclusive

How did CCOC(=O)c1cccc(NC(=O)Nc2c(C)n(C)n(-c3ccccc3)c2=O)c1 do in these assays?
Vaccinia Venus: -5%; HCMV antiviral: -9; Vaccinia mCherry: -13%; FMDV antiviral: -9%

Results for CN1CCc2c(sc(NC(=O)c3cc(Cl)sc3Cl)c2C(N)=O)C1 ?
Vaccinia Venus: -18%; HCMV antiviral: 3; HCV inh: 13µM*; Vaccinia mCherry: inconclusive; FMDV antiviral: -18%

Results for C/C(CC1CC(COCC(C)C)OC1=O)=N\NC(N)=S (stereo unspecified) ?
Vaccinia Venus: inconclusive; HCMV antiviral: -20; HCV inh: -16%; Vaccinia mCherry: -16%; FMDV antiviral: -8%

Results for OC(c1ccccc1)(c1ccccc1)C1CCN(CCCOc2ccc(F)cc2)CC1 ?
Vaccinia Venus: inconclusive; HCMV antiviral: -10; Vaccinia mCherry: inconclusive; FMDV antiviral: -20%

What do the screens show for `COc1ccc(-c2nc(CCNS(=O)(=O)c3ccc4c(c3)OCCO4)cs2)cc1`?
Vaccinia Venus: -25%; HCMV antiviral: -35; HCV inh: 11µM*; Vaccinia mCherry: inconclusive; FMDV antiviral: 10%

How did O=C(Nc1cccc(C(F)(F)F)c1)c1ccco1 do in these assays?
HCMV antiviral: -14; HCV inh: 10µM*; FMDV antiviral: 12%

Results for Cc1nnc(SCC(=O)NCc2cccc(F)c2)c2nn(-c3ccccc3)c(C)c12 ?
Vaccinia Venus: -27%; HCMV antiviral: -61*; Vaccinia mCherry: -26%; FMDV antiviral: inconclusive

What do the screens show for `COc1ccc(CNC(=O)CSc2nnc(C)c3c(C)n(-c4ccccc4)nc23)c(OC)c1`?
Vaccinia Venus: -13%; HCMV antiviral: -65*; Vaccinia mCherry: -13%; FMDV antiviral: inconclusive

Results for O=C(c1ccco1)N1CCN(C(c2ccccn2)c2nnnn2C2CCCC2)CC1 (stereo unspecified) ?
Vaccinia Venus: -8%; HCMV antiviral: -7; HCV inh: 9%; Vaccinia mCherry: inactive

How did COC(=O)Cn1cc(C(=O)OC)cc(Br)c1=O do in these assays?
Vaccinia Venus: -7%; HCMV antiviral: -6; HCV inh: 18%; FMDV antiviral: -5%

How did Oc1ccccc1Cl do in these assays?
Vaccinia Venus: -1%; HCMV antiviral: 0; HCV inh: 3%; Vaccinia mCherry: -1%; FMDV antiviral: -15%

Screening data (PubChem BioAssay)
